# In the supplement of paper PMC10338343:
# ± gives the standard deviation.
# Legend:
# [1] = test system: MILI (PIWIL2) piRISC loaded with L1MC piRNA (26 nt); experiment: pre-steady-state target cleavage rate (min^-1); guide: L1MC piRNA 5'p-UAACUAAAUACUAUGCAAGCUGUAGG; higher = faster piRNA-guided slicing of the target
# How it was run: (§1)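 The pre-steady-state cleavage rate came from a burst-and-steady-state fit to pooled data from three Cleave-'n-Seq trials, in which uncleaved targets were sequenced and normalised to depth and to weakly complementary targets. Each reaction held 0.1 nM transcribed, DNA-blocked target RNA library and 1 nM active affinity-purified piRISC carrying one synthetic guide, with or without 500 nM GTSF1 partner protein, in HEPES–potassium acetate buffer at 33 °C for 0–8 or 0–960 min. k3 was capped at 0.0001 min^-1.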
# [2] = test system: EfPiwi piRISC loaded with L1MC piRNA (26 nt); experiment: pre-steady-state target cleavage rate (min^-1); auxiliary factor: 500 nM Ephydatia muelleri Gtsf1; guide: L1MC piRNA 5'p-UAACUAAAUACUAUGCAAGCUGUAGG; MIWI and MILI are mouse PIWI proteins and EfPiwi is from a freshwater sponge; tags in brackets are library labels; higher = faster piRNA-guided slicing of the target
# How it was run: as §1
# [3] = auxiliary factor: 500 nM mouse GTSF1
Sequence,"pre-steady-state target cleavage rate [1, 3]",pre-steady-state target cleavage rate [2],pre-steady-state target cleavage rate ([1]; auxiliary factor: none (no GTSF1))
UCCUGGAACAGCUUGCAUAGUUUUUUGUUA,0.0493 ± 0.014,0.00325 ± 0.0013,–
UCCUGGAACAGCUUGCAUAGUAAUUUGUUA,0.0687 ± 0.013,0.0032 ± 0.002,–
UCCUGGAUCAGCUUGCAUAGUAAUUUGUUA,0.114 ± 0.025,0.00366 ± 0.002,–
UCCUCCUACAGCUUGCAUAGUUUUUAGUAA,0.0743 ± 0.015,0.005 ± 0.0022,–
UCCUCCUACAGCUUGCAUAGUAAUUACUUA,0.0937 ± 0.025,0.005 ± 0.0027,–
UCCUGCUACAGCUUGCAUAGUAUAAAGUAA,0.0784 ± 0.021,0.00224 ± 0.0017,–
UCCUCCUACAGCAUGCAUAGAAUUUAGUUA,0.176 ± 0.044,0.00245 ± 0.0015,–
UCCUGGAACAGCUUGCAUAGGUAUUUAGUUA,–,0.00262 ± 0.0026,0.00517 ± 0.0026
UCCUGGUACAGCUUGCAUAGUAUUGAGUUA,0.155 ± 0.032,0.00418 ± 0.0024,–
UCCUGCUACAGCUUGCAUAGUAUUUACUUA,0.171 ± 0.032,0.00356 ± 0.0027,–
UCCUGGAUCACGAUGCAUAGUAUUUAGUAA,0.173 ± 0.016,0.00397 ± 0.0033,–
UCCUCCUACAGCUUGCAUAGUUUUAAGUUA,0.0543 ± 0.012,0.00431 ± 0.0024,–
UCCUGGUACAGCUUGCAUAGUAUUAAGUAA,0.128 ± 0.035,0.0031 ± 0.0028,–
UCCUGCUACAGCUUGCAUAGUAUUUAGAUUA,0.135 ± 0.023,0.00658 ± 0.0023,–
UCCUGGAUGAGCUUGCAUAAUAUUUAGUUA,0.266 ± 0.035,0.00543 ± 0.0021,–
UCCUGGAUCAGCUUGCAUAGAAUUUAGAUA,0.0147 ± 0.0059,0.0036 ± 0.0019,–
UCCUCCUACAGCUUGCAUACUAUUAAGUUA,0.0631 ± 0.019,0.00391 ± 0.0027,–
UCCUGGAACAGCUUGCAUAUUAUUUAGUUA,0.0696 ± 0.008,0.0169 ± 0.0055,–
UCCUCCUACAGCUUGCAUACUAUUUACUUA,0.0688 ± 0.016,0.00621 ± 0.0047,–

Sequence,"pre-steady-state target cleavage rate [1, 3]",pre-steady-state target cleavage rate [2],pre-steady-state target cleavage rate ([1]; auxiliary factor: none (no GTSF1))
UCCUGGAUGACGAUGCAUAGUAUUUAGUUA,0.0949 ± 0.013,0.00546 ± 0.0027,–
UCCUGGUACAGCUUGCAAAGUAUUUAGAAA,0.0181 ± 0.0094,0.00656 ± 0.0038,–
UCCUCCUACAGCUUGCAUAGUAUUUAGUGA,0.186 ± 0.034,0.00553 ± 0.0017,–
UCCUGCUACAGCUUGCAUAGAUUUUAGUAA,0.0161 ± 0.0046,0.0033 ± 0.0022,–
UCCUGGAACACCUUGCAUAGUAUAUAGUUA,0.189 ± 0.033,0.0051 ± 0.0035,–
UCCUCCAACAGCUUCCAUAGUAUUUAGUUA,0.0545 ± 0.017,0.00439 ± 0.0021,–
UCCUGGAUGUCGAACCAUAGUAUUUCGUUA,–,< 0.0001,–
UCCUGCUACAGCUUCCAUAGUAUUUACAAA,–,0.00279 ± 0.0021,–
UCCUGGAACAGCUUGCAUAGUAUAAAGUUA,0.196 ± 0.029,0.00389 ± 0.0023,–
UCCUGGAUGUCCUUGCAUAGUGUUUAGUUA,–,0.00951 ± 0.0035,–
UCCUGGUACAGCUUGGAUAGUAUUUAGAAA,–,0.00277 ± 0.0022,–
UCCUGGAACACGUUGCAUAGUAUUUAGUAA,–,0.00365 ± 0.0034,–
UCCUGCAACAGCAUGCAUAGUAUUUAGUUA,–,0.0232 ± 0.0055,–
UCCUCCUACAGCUUGCAUAGUAAUUUCAAA,0.182 ± 0.038,0.00321 ± 0.0026,–
UCCUGGUACAGCUUGCAUAGUAUUUUCUUA,0.0368 ± 0.016,0.00532 ± 0.0034,–
UCCUCCUACACGCUUGCAUAGUAUUUAGUUA,–,0.00856 ± 0.003,–
UCCUGGAUGUCGAACCAUCGUAUUUAGUUA,–,< 0.0001,–
UCCUGCUACAGCUAGCAUAGUAUUAAGUUA,0.3 ± 0.032,0.00662 ± 0.0026,–
UCCUGGAUGUCGAACGUAUGUAUUUAGAUUA,–,< 0.0001,–

Sequence,"pre-steady-state target cleavage rate [1, 3]",pre-steady-state target cleavage rate [2],pre-steady-state target cleavage rate ([1]; auxiliary factor: none (no GTSF1))
UCCUGCUACAGCUUGCAUAGUAUAAUGAAA,0.0499 ± 0.018,0.00473 ± 0.0032,–
UCCUGGAAGAGCUUGCAUAGUAUUUACAAA,0.0536 ± 0.02,0.00396 ± 0.0018,–
UCCUCGUUCAGCUUGCAUAGUAUUUAGUUA,–,0.104 ± 0.021,–
UCCUGGAUGUCGAUGCAUACUAUUAAGUUA,–,< 0.0001,–
UCCUGCUACAGCUUCCAUAGUAUUUAGAUA,–,0.00303 ± 0.00093,–
UCCUGGAUGAGCUUGCAUAGUAAUUACAAA,–,0.00446 ± 0.0034,–
UCCUCCUACAGGUUGCAUAGUAUUUUCAAA,0.0497 ± 0.013,0.00306 ± 0.0021,–
UCCUGCUACAGCUUGCAUAGUAUUUAGAAA,0.157 ± 0.032,0.00439 ± 0.0012,–
UCCUGGAUGUGCUUGCAUAGUAUUUGAGUUA,0.123 ± 0.024,0.0118 ± 0.0069,–
UCCUCCUACAGCUUGGAUAGUAUUUACUUA,0.0993 ± 0.024,0.00254 ± 0.0019,–
UCCUGCUACAGCUUGCAUAGUUUUUAGAAA,0.0163 ± 0.0061,0.00343 ± 0.0019,–
UCCUGGUACAGCUUGCAUUGUAUUUUGUUA,0.0604 ± 0.018,0.00266 ± 0.0026,–
UCCUGGAACAGCUUGCAUAGUUAUUAGUAA,0.0204 ± 0.0084,0.00454 ± 0.0037,–
UCCUGGUACAGCUUGCAUAGUAUUUACAAA,0.0693 ± 0.017,0.003 ± 0.002,–
UCCUGGAACUGCUUGCAUAGUAUUUUGUUA,0.101 ± 0.017,0.00426 ± 0.0026,–
UCCUGGUUGAGCUUGCAUAGUAUUUUCAAA,0.0103 ± 0.006,0.00218 ± 0.0021,–
UCCUCCUUCAGCUUGCAUAGUAUUUACUUA,0.132 ± 0.023,0.00514 ± 0.0032,–
UCCUCCAUCAGCUUGCAUAGUAUUUUCAAA,0.0846 ± 0.02,0.00384 ± 0.0024,–
UCCUGCAACAGCUUGCAUAGUAUUUAGAUA,0.125 ± 0.024,0.00372 ± 0.002,–
